Several values for one entry are separate records, joined by “and”; a condition that tells them apart may be missing. Equal entries are not always repeated. Out of some 220,000 compounds screened, about 910 (0.41%) were called active.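 The calls were made as follows: active = primary inhibition above the hit cutoff, then over 50% inhibition at one or more dose response concentrations (cut at about 23% in these data, passing the limit was not always enough); inconclusive = conflicting primary data, or primary hits not chosen for dose response; inactive = low primary inhibition, or under 50% at every dose.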 Only a selection was taken, and actives are over-represented in it overall. Measured potencies and affinities stand elsewhere. The source holds several records for some structures; these can differ, active in one and inactive in another.
Target: Aminopeptidase N (Plasmodium falciparum (isolate 3D7)) (UniProt O96935)
Sequence (O96935 whole entry, looked up): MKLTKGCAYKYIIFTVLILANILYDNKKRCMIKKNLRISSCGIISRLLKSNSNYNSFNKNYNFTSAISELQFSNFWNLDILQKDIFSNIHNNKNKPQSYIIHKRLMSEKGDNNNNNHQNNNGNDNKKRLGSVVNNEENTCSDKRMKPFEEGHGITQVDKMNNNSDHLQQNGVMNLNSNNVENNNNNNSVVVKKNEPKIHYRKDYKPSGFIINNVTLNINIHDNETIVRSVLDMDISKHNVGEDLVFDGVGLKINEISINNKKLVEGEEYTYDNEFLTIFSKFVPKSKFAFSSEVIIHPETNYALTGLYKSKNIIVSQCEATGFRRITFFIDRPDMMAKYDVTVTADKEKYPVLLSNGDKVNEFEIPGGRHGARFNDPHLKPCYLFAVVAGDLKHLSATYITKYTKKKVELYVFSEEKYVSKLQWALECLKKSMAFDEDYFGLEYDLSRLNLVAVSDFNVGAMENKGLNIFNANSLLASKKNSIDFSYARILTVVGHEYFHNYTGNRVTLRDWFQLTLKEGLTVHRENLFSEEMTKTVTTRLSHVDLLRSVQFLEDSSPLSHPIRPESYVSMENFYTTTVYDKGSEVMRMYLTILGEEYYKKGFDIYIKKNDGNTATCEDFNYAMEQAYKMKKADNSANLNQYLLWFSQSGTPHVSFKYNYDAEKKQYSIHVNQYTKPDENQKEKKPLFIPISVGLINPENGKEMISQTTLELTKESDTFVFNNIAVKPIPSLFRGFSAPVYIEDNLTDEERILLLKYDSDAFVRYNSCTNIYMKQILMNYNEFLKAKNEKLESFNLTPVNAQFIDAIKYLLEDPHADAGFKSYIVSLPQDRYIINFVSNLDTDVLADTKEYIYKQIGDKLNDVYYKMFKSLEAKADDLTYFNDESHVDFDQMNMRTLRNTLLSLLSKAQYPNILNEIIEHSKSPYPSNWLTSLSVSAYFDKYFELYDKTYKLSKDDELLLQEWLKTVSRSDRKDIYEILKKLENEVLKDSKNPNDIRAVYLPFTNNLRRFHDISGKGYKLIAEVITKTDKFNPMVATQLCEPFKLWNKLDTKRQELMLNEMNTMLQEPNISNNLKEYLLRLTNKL
Test: P. falciparum M1AAP inhibitors, biochemical, fluorogenic H-Leu-NHMec substrate, 1536-well (AID 1445);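 also: plate controls were DMSO full reaction for no effect and no enzyme background for full effect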
Settings: recombinant M1AAP, H-Leu-NHMec fluorogenic kinetic assay; at 30 µM; stronger effect = higher value

Row | Structure (SMILES) | inhibition
1 | CC(C)OC(=O)c1c(N)n(Cc2ccco2)c2nc3ccccc3nc12 | 26.7% (active)
2 | Cc1sc2nc(COC(=O)Cc3ccccc3)[nH]c(=O)c2c1C | 13.2% (inactive)
3 | CCC(=NCc1ccco1)c1c(O)[nH]c(=O)[nH]c1=O | 14.4% (inactive)
4 | O=c1[nH]c(=O)n(Cc2ccco2)c(O)c1C=NC1CC1 | 2.96% (inactive)
5 | COc1cc2c(C(=O)N3CCN(C)CC3)c(C)n(C)c2cc1Br | 0.34% (inactive)
6 | COCC(C)OC(=O)c1c(N)n(Cc2ccco2)c2nc3ccccc3nc12 (stereo not given) | 17.3% (inactive)
7 | CC1(C)CN=C(Nc2ccccc2C(F)(F)F)S1 | 2.41% (inactive)
8 | CCC(=NCC1CCCO1)c1c(O)n(-c2ccccc2C)c(=O)[nH]c1=O (stereo not given) | 6.89% (inactive)
9 | CC(=O)c1cccc(NC2=NCC(C)S2)c1 (stereo not given) | 24.8% (active)
10 | CCOC(=O)c1nc2ccccc2c(=O)n1-c1cccc(C)c1 | 0.05% (inactive)
11 | CCCCn1c(O)c(C(C)=NCc2ccc3c(c2)OCO3)c(=O)[nH]c1=O | -11.8% (inactive)
12 | CCOC(=O)C(O)(c1cn(C)c2ccccc12)C(F)(F)F (stereo not given) | 25.5% (active)
13 | CC(=NCCN1CCCCC1)c1c(O)n(Cc2ccccc2)c(=O)[nH]c1=O | 11.5% (inactive)
14 | COC(=O)C(O)(c1cn(C)c2ccccc12)C(F)(F)F (stereo not given) | -1.11% (inactive)
15 | c1ccc2sc(NC3=NCCN3)nc2c1 | 6.67% (inactive)
16 | CC(=NCCN1CCOCC1)c1c(O)n(C2CCCCC2)c(=O)[nH]c1=O | -4.11% (inactive)
17 | COCCOC(=O)c1c(N)n(Cc2ccccc2)c2nc3ccccc3nc12 | 25% (active)
18 | COC(=O)c1c(N)n(Cc2ccc(OC)cc2)c2nc3ccccc3nc12 | 13.7% (inactive)
19 | CC(C)CNC(=O)c1c(N)n(Cc2ccco2)c2nc3ccccc3nc12 | 13% (inactive)
20 | CC1(C)CN=C(Nc2nc3ccccc3s2)S1 | 26.9% (active)

Row | Structure (SMILES) | inhibition
21 | CC(C)(C)OC(=O)c1c(N)n(Cc2ccco2)c2nc3ccccc3nc12 | 8.25% (inactive)
22 | CCOC(=O)c1c(N)n(Cc2ccc(OC)cc2)c2nc3ccccc3nc12 | 13.6% (inactive)
23 | CCCCOCCCn1c(N)c(C(=O)OCCOC)c2nc3ccccc3nc21 | 19.1% (inactive)
24 | COCCCn1c(N)c(C(=O)OCCOC)c2nc3ccccc3nc21 | 27.6% (active)
25 | Cc1ccc(S(=O)(=O)N2CCCCC2)cc1NC(=O)CN1CC=C(c2ccccc2)CC1 | 5.04% (inactive)
26 | CCOC(=O)C(O)(c1ccc(N=c2ccccn2C)cc1)C(F)(F)F (stereo not given) | 6.08% (inactive)
27 | c1ccc(C2=NP(N3CCOCC3)(N3CCOCC3)=NC(N3CCOCC3)=N2)cc1 | -3.04% (inactive)
28 | Cc1ccc(-n2c(O)c(C=Nc3ccc(S(=O)(=O)N(C)C)cc3)c(=O)[nH]c2=O)cc1 | 13.7% (inactive)
29 | COc1ccc2c(c1)c(C(=O)O)c(C)n2C(C)C | 1.69% (inactive)
30 | CCCNC(=O)c1c(N)n(Cc2ccco2)c2nc3ccccc3nc12 | 19.9% (inactive)
31 | CCC(=O)N1N=C2C3CCN(CC3)C2C1c1ccccc1 (stereo not given) | 0.59% (inactive)
32 | Cc1cccc(N2CCc3c2nc2ccccc2c3N)c1 | 25.6% (active) and 6.14% (inactive)
33 | O=C1Nc2ccccc2C1Cc1nc2ccccc2c(=O)n1-c1ccccc1 (stereo not given) | -1.31% (inactive)
34 | Cc1cccc(-n2c(-c3cccs3)nc3ccccc3c2=O)c1 | 4.14% (inactive)
35 | CCC(=NCCc1c[nH]c2ccccc12)c1c(O)n(-c2ccc(C)cc2)c(=O)[nH]c1=O | 1.85% (inactive)
36 | CCCCn1c(N)c(C(=O)OCCOC)c2nc3ccccc3nc21 | 17.7% (inactive)
37 | O=C(C1CCC(=O)N1Cc1ccccc1Cl)N1CCC2(CC1)OCCO2 (stereo not given) | 4.98% (inactive)
38 | CC1CN=C(Nc2ccccc2)S1 (stereo not given) | 4.63% (inactive)
39 | C=CCNC(=O)c1c(N)n(Cc2ccco2)c2nc3ccccc3nc12 | 24.2% (active)
40 | CC1CN=C(Nc2ccc(F)c(Cl)c2)S1 (stereo not given) | -0.44% (inactive)
